We go through nine compounds from PubChem BioAssay (Tox21).

In assay [1] the target is Gonadotropin-releasing hormone receptor (Homo sapiens) (UniProt P30968). The experiment in a line: Human gonadotropin-releasing hormone receptor (GnRHR) small molecule agonists, calcium flux assay in GnRHR-HEK293 cells (AID 1920063). Further: nearly all actives have a fitted effect of over 35% in size. The method, boiled down: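 Compounds dissolved in DMSO are pin-transferred onto dye-loaded GnRHR-HEK293 cells, which were seeded 18 h before at 37 C/5% CO2. Calcium signal is read as fluorescence intensity at 1 s intervals for 3 min.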
Sequence of Gonadotropin-releasing hormone receptor (Homo sapiens) (P30968 whole entry, looked up): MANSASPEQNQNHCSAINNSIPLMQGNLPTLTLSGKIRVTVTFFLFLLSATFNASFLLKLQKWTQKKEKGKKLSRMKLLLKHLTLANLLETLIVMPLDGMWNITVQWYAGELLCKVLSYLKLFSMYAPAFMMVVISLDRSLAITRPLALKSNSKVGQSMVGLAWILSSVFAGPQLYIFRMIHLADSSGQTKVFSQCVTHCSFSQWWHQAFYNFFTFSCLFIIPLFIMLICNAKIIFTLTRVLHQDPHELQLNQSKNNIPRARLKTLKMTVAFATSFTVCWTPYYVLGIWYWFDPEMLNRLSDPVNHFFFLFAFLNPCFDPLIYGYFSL
(Calcium assays in cells follow changes in intracellular calcium, usually with a dye or a luminescent sensor.)

Assay [2] addresses KiSS-1 receptor (Homo sapiens) (UniProt Q969F8). Description: Human kisspeptin (KISS1R) small molecule agonists, calcium flux assay in KISS1R-HEK293 cells (AID 1920064; active means well fitted activation curve with a large enough effect in the repeat runs). A digest of the protocol: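 Cell line: HEK293, stable human KISS1R. Dye loading 1 h at 37 C after 18 h culture. Read: kinetic fluorescence, 480/540 nm, 3 min at 1 s intervals.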
Assay [3] in a line: G protein-coupled receptor (GPCR) small molecule agonists, calcium flux assay: HEK293 wild type cell line counter screen (AID 1920065). The method, boiled down: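 Tox21 10K compounds, 15 concentrations each in triplicate, pin-transferred in DMSO onto dye-loaded cells; kinetic read at 480/540 nm for 3 min, 1 s intervals.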
The nature of assay [4]: p53 small molecule agonists, cell-based qHTS assay with human liver microsomes (AID 1963577). A digest of the protocol: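 p53RE-bla reporter cells were pre-incubated 5 h at 37 C, then treated with compounds plus human liver microsomes (0.5 mg/mL final) and NADPH (0.5 mg/mL final) for 16 h at 37 C. Beta-lactamase activity was read by LiveBLAzer fluorescence after 2 h at room temperature.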
In general terms: qHTS replaces the single test concentration by a dilution series.

Assay [5] can be described thus: p53 small molecule agonists, cell-based qHTS assay with rat liver microsomes (AID 1963578). The method, boiled down:
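p53RE-bla cells were exposed to compounds together with rat liver microsomes (0.5 mg/mL final) and NADPH (0.5 mg/mL final) for 16 h at 37 C, then read by LiveBLAzer beta-lactamase fluorescence after 2 h at room temperature.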

Assay [6] in a line: p53 small molecule agonists, cell-based qHTS assay with human liver microsomes: qHTS cell viability counter screen (AID 1963579). Further: nearly all actives have a fitted effect of over 45% in size. A digest of the protocol: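 p53RE-bla cells (4,000/well) were pre-incubated 5 h at 37 C, then given compounds in DMSO plus human liver microsomes (0.5 mg/mL final) and NADPH (0.5 mg/mL final) for 16 h at 37 C. Viability was read by CellTiter-Glo luminescence.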

Assay [7] is described as follows: p53 small molecule agonists, cell-based qHTS assay with rat liver microsomes: qHTS cell viability counter screen (AID 1963580). Further: nearly all actives have a fitted effect of over 45% in size. A digest of the protocol:
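Counter screen for cytotoxicity under metabolic activation: rat liver microsomes and NADPH, 0.5 mg/mL final each, added with compounds to p53RE-bla HCT-116 cells; 16 h at 37 C, then ATP luminescence read.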

A short description of assay [8]: p53 small molecule agonists, cell-based qHTS assay: qHTS cell viability counter screen (AID 1963581). Further: nearly all actives have a fitted effect of over 45% in size. The method, boiled down:
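ATP content measured by luminescence in HCT-116 p53RE-bla cells treated 16 h at 37 C, same wells as the reporter screen.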

Assay [9] in a line: p53 small molecule agonists, cell-based qHTS assay (AID 1963582; active means well fitted activation curve with a large enough effect in the signal ratio in the repeat runs, not every such curve was filed as active; the % refers to the signal ratio). The method, boiled down:
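16 h compound exposure (37 C) of p53 response element–bla cells, preceded by 5 h recovery at 37 C/5% CO2; read-out via LiveBLAzer B/G FRET substrate, 2 h RT, fluorescence intensity.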

Assay [10] can be described thus: cAMP Responsive Elements (CRE) small molecule agonists, cell-based qHTS assay (AID 1963590). The method, boiled down:
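HEK 293T cells stably bearing CRE-bla were plated at 2,000 cells per well and rested 18 h. Compounds, positive controls or DMSO were added for 3 h at 37 C. LiveBLAzer B/G substrate was then loaded for 2 h at room temperature.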

The nature of assay [11]: cAMP Responsive Elements (CRE) small molecule antagonists, cell-based qHTS assay (AID 1963591; active means well fitted inhibition curve with a large enough effect in the signal ratio in the repeat runs, not every such curve was filed as active; the % refers to the signal ratio). The method, boiled down: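 First, CRE-bla HEK293T cells settled 18 h at 37 C. Next, compound and 0.25 uM final NKH477 were applied for 3 h. Last, LiveBLAzer B/G substrate was loaded for 2 h at room temperature.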
The target of assay [12] is Beta-2 adrenergic receptor (Homo sapiens) (UniProt P07550). Description: Adrenergic beta2 receptor (ADRB2) small molecule antagonists, cell-based qHTS assay (AID 1963592). Further: series mostly up to about 92 µM; nearly all actives have a fitted effect of over 50% in size. The method, boiled down:
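Assay format: CHO-ADRB2 cells, 18-20hr seeding at 37C/5% CO2, then compound plus 1nM isoproterenol agonist mix for 0.5hr RT. Homogeneous time-resolved fluorescence cAMP detection after 1hr, expressed as 665/615 nm ratio.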

Assay [13] shares this target. Description: Adrenergic beta2 receptor (ADRB2) small molecule agonists, cell-based qHTS assay (AID 1963593).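 Further: CHO cells stably overexpressing human ADRB2.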 A digest of the protocol: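 CHO cells stably over-expressing ADRB2 were plated overnight at 37C, then dosed with compounds plus a stimulation mix containing 100uM IBMX and 25uM Ro-20-1724 for 0.5hr at room temperature. cAMP was measured by HTRF competition, 1hr.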

Assay [14] concerns the target D(2) dopamine receptor (Homo sapiens) (UniProt P14416). Description: Dopamine D2 receptor (DRD2) small molecule agonists, cell-based qHTS assay (AID 1963594). Further: nearly all actives have a fitted effect of over 35% in size. A digest of the protocol: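 HEK293 cells stably expressing DRD2 were cultured 24 h at 37 C, then given Ro20-1724 (0.1 mM final) and compounds for 10 min at room temperature. NKH477 (200nM) was then added for 30 min. cAMP was read by HTRF.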

Assay [15] shares this target. Description: Dopamine D2 receptor (DRD2) small molecule antagonists, cell-based qHTS assay (AID 1963595; active means well fitted inhibition curve with a large enough effect in the signal ratio in the repeat runs, with a control signal flat; the % refers to the signal ratio; further: potency means the concentration at half of the fitted maximal effect). The method, boiled down:
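Antagonist mode in DRD2-HEK293 cells: after compound addition with 0.1 mM Ro20-1724, cells received quinpirole (12 nM) and NKH477 (200 nM) for 30 min at room temperature; HTRF cAMP read after 1 h detection.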

In assay [16] the target is 5-hydroxytryptamine receptor 2A (Homo sapiens) (UniProt P28223). The experiment in a line: 5-hydroxytryptamine receptor 2A (HTR2A) small molecule antagonists, cell-based qHTS assay (AID 1963586). Further: nearly all actives have a fitted effect of over 45% in size. A digest of the protocol: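 CHO cells stably expressing human HTR2A were plated for 18 h at 37 C, then loaded with calcium dye for 1 h. Compounds were preincubated 5 min at room temperature before DOI (4 nM solution) was added. Kinetic fluorescence was read for 3 min.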
Sequence of 5-hydroxytryptamine receptor 2A (Homo sapiens) (P28223 whole entry, looked up): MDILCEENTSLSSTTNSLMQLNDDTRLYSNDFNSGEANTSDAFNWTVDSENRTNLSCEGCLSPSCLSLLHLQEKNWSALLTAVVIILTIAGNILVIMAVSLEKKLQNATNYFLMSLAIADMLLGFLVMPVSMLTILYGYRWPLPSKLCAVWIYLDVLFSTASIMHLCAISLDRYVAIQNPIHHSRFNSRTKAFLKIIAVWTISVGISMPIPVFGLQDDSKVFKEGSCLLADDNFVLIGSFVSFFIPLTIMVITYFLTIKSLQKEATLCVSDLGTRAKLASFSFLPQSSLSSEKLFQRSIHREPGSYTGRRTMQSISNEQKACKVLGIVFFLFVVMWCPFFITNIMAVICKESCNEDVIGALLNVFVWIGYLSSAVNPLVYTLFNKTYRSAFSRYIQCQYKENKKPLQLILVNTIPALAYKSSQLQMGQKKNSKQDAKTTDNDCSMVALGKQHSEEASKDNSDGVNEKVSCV

Assay [17] shares this target. Description: 5-hydroxytryptamine receptor 2A (HTR2A) small molecule agonists, cell-based qHTS assay (AID 1963587). Further: nearly all actives have a fitted effect of over 30% in size. The method, boiled down:
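HTR2A-CHO cells, plated 18 h at 37 C/5% CO2, dye-loaded 1 h at 37 C; compounds in DMSO added by pin tool (agonist mode). Intracellular calcium flux read as kinetic fluorescence on FDSS over 2 min at 1 s intervals.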

Assay [18] concerns the target Muscarinic acetylcholine receptor M1 (Homo sapiens) (UniProt P11229). The experiment in a line: Cholinergic receptor muscarinic 1 (CHRM1) small molecule agonists, cell-based qHTS assay (AID 1963589). Further: nearly all actives have a fitted effect of over 35% in size. The method, boiled down:
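Homogeneous fluorescence calcium flux, agonist mode. Human M1-expressing CHO cells; compound dosed at 15 concentrations, three independent runs; signal sampled every 1 sec.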

Assay [19] shares this target. The experiment in a line: Cholinergic receptor muscarinic 1 (CHRM1) small molecule antagonists, cell-based qHTS assay (AID 1963588). Further: nearly all actives have a fitted effect of over 40% in size. A digest of the protocol:
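Compounds were tested at 15 concentrations in three independent runs. Dye-loaded CHRM1-CHO cells were exposed 5 min at room temperature before stimulation by acetylcholine added at 50nM. Intracellular calcium was read kinetically on FDSS for 3 min.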

Where “and” joins values, the source holds several entries; their conditions need not be identical. Identical values can stand only once. Unmarked numbers belong to inactive results. Inconclusive results are not listed. Calls of active or inactive are those of the source. Unless noted, the call rests on the fitted dose curve.
On the % scale 0 is the no-effect control and ±100 the full control effect.

Sequence of Beta-2 adrenergic receptor (Homo sapiens) (P07550 whole entry, looked up): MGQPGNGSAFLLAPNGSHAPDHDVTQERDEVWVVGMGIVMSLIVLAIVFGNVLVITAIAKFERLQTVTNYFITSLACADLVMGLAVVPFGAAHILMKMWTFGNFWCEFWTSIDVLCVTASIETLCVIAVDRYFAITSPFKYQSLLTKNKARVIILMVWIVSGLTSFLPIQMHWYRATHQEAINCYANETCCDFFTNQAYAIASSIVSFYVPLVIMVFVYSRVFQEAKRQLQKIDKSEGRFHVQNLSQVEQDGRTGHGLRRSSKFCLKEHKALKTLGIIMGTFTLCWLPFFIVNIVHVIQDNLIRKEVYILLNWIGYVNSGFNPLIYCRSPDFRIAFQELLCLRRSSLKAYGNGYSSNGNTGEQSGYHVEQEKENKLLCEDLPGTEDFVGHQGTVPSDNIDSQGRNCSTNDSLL
Sequence of KiSS-1 receptor (Homo sapiens) (Q969F8 whole entry, looked up): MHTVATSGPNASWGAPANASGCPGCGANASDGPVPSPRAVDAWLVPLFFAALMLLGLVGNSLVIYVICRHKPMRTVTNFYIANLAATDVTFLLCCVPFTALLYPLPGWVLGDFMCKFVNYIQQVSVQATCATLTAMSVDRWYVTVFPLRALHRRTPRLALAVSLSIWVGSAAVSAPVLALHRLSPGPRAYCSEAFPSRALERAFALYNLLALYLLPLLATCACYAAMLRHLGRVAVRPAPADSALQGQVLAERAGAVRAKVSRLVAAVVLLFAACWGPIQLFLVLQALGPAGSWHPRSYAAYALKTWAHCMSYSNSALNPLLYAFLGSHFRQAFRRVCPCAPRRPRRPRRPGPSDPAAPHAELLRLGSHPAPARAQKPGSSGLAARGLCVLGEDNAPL
Sequence of Muscarinic acetylcholine receptor M1 (Homo sapiens) (P11229 whole entry, looked up): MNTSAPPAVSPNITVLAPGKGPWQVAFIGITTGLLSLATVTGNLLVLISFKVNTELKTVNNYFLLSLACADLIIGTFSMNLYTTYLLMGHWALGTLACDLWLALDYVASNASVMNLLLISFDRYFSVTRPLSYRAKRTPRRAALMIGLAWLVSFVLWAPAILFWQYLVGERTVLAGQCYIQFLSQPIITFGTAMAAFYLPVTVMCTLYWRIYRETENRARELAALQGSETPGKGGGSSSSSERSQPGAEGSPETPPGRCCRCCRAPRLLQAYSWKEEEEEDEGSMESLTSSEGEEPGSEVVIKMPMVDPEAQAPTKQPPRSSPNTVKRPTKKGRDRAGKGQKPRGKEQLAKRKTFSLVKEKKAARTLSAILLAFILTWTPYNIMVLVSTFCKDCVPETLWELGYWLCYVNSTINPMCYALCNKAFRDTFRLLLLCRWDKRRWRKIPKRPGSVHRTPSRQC
Sequence of D(2) dopamine receptor (Homo sapiens) (P14416 whole entry, looked up): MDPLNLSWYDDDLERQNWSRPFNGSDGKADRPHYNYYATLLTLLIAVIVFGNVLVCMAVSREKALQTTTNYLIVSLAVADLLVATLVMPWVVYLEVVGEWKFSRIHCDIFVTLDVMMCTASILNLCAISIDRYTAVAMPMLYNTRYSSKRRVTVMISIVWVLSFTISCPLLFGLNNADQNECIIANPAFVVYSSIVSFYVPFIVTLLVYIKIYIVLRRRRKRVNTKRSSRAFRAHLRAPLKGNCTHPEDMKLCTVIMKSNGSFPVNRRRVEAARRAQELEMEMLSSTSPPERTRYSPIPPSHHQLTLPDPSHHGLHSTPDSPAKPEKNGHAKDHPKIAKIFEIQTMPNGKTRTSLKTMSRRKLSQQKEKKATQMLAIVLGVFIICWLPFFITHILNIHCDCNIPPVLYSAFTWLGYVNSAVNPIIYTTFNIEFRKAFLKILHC

Take `CC(=O)Nc1cccc(O)c1`: the Potency entry in assay [1], in [2], in assay [3], in [4], in assay [5] and in assay [6] was “inactive” each time. Moreover, the Potency entry in assay [7], in [8], in [9], in [10], in [11] and in assay [12] was “inactive” in each case. Further, the Potency result in [13], in assay [14] and in assay [15] was “inactive” each time.

On to `CC(C)NCC(O)c1ccc(O)c(O)c1` (stereo not drawn), for which the Potency entry in assay [3], in assay [7], in assay [8], in [11] and in assay [14] was “inactive” throughout. In assay [15], the Potency is 303 nM (active) and 969 nM (active) and 596 nM (active).

Consider `CCC(C)OC(=O)c1ccc(O)cc1` (stereo not drawn), for which the Potency entry in assay [1], in assay [2], in assay [3], in [4], in assay [7] and in assay [8] was “inactive” throughout. The Potency entry in [16], in assay [17], in assay [18], in [10], in assay [11] and in [12] was “inactive” each time. The Potency entry in assay [14] and in assay [15] was “inactive” in each case.

Consider `O=S(=O)(O)NC1CCCCC1`, for which the Potency entry in [1], in [2], in [3], in assay [6], in assay [7] and in [8] was “inactive” each time. The Potency entry in assay [16], in assay [17], in [19], in assay [18], in [10] and in [11] was “inactive” throughout. The Potency entry in assay [12], in [14] and in assay [15] was “inactive” in each case. The activation in [13] is -21.4% [at 19 µM].

As to `CCCCC(CC)COC(=O)CCCCC(=O)OCC(CC)CCCC` (stereo not drawn), the Potency result in assay [1], in [3], in assay [4], in assay [5], in assay [6] and in [7] was “inactive” each time. Besides, the Potency result in [8], in assay [9], in assay [16], in [17], in assay [19] and in assay [18] was “inactive” throughout. Further, the Potency entry in [10], in [11], in assay [12], in [13], in [14] and in assay [15] was “inactive” throughout.

Take `Oc1ccccc1`: the Potency result in assay [1], in [2], in assay [3], in [4], in assay [5] and in [6] was “inactive” throughout. The Potency entry in assay [7], in assay [8], in assay [9], in [10], in assay [11] and in assay [13] was “inactive” each time. Moreover, the Potency result in assay [14] and in assay [15] was “inactive” throughout.

Turning to `NC(N)=Nc1nc(CSCC/C(N)=N/S(N)(=O)=O)cs1`, the Potency entry in assay [1], in assay [2], in assay [3], in assay [4], in assay [5] and in assay [6] was “inactive” in each case. In addition, the Potency entry in assay [7], in assay [8], in assay [9], in assay [10], in [11] and in [12] was “inactive” throughout. Also, the Potency entry in assay [13], in [14] and in assay [15] was “inactive” each time.

`CCC(C)C=O` (stereo not drawn): the Potency entry in assay [1], in assay [3], in [4], in assay [5], in assay [6] and in [7] was “inactive” in each case. Moreover, the Potency entry in [8], in [9], in assay [16], in assay [17], in assay [19] and in assay [18] was “inactive” in each case. Further, the Potency entry in [10], in assay [11], in assay [12], in assay [13], in [14] and in assay [15] was “inactive” throughout.

For `O=C(O)CN(CC(=O)O)CC(=O)O`, the Potency result in [1], in assay [2], in assay [3], in assay [4], in [6] and in [8] was “inactive” throughout. For the same compound, the Potency result in assay [9], in [16], in assay [17], in assay [19], in assay [18] and in assay [10] was “inactive” throughout. Also, the Potency result in assay [11], in [12], in assay [13], in assay [14] and in [15] was “inactive” in each case.
